# Assay outcomes: PubChem, National Center for Advancing Translational Sciences (NCATS)
# Shown are actives, neighbours in structure and some others; about 1.7% of the full set was active somewhere.
# Apoferritin bind: candidate novel general anesthetic via apoferritin binding. Potency, µM (doses to about 77.5 µM), without a hit: top-dose activity change, negative = displacement, actives largely listed as inhibitors. hit rate 0.074% among 350,000. apoferritin/1-aminoanthracene competitive binding, fluorescence. P02791; further: potency means the concentration at half of the fitted maximal effect; on the % scale 0 is the no-effect control and ±100 the full control effect; nearly all actives have a fitted effect of over 20% in size
# Target sequence (P02791 2-175 limits assumed): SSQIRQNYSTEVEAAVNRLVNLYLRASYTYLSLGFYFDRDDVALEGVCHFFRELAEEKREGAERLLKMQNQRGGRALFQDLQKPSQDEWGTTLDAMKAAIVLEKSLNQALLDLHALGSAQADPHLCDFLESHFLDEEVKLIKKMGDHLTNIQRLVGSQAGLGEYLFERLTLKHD
#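 Horse-spleen apoferritin (10 uM) was mixed with 50% saturated 1-aminoanthracene in PBS, exposed to compounds for 10 min at room temperature, and read for fluorescence (ex 380 nm, em 535 nm). Competitive displacement was fitted with a four-parameter Hill equation.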
# TrxR1 substrate: substrates of rat thioredoxin reductase 1; purified TrxR1 substrate turnover, NADPH consumption readout; AID 588456; O89049; Potency, µM (highest dose often 114 µM), inactives show at the top dose activity change, negative = substrate turnover; hit rate 0.01% among 390,000; further: potency means the concentration at half of the fitted maximal effect; on the % scale 0 is the no-effect control and ±100 the full control effect; nearly all actives have a fitted effect of over 50% in size
#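 Rat TrxR1, dispensed at 90 nM, was prereduced with 400 uM NADPH (final) for 5 min at ~22 deg C, then incubated with compound 15 min before 400 uM selenite. A first-read NADPH fluorescence drop versus no-compound background flagged substrates.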
# rTrxR1 inhibitor: blocks rat thioredoxin reductase 1. AID 588453. hit rate 1% among 390,000. O89049. recombinant rTrxR1, NADPH fluorescence consumption, selenite substrate. Potency, µM (doses to about 114 µM), for the others: at the top dose activity change, negative = inhibition, hits mostly inhibitors; further: potency means the concentration at half of the fitted maximal effect; on the % scale 0 is the no-effect control and ±100 the full control effect; nearly all actives have a fitted effect of over 65% in size
#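 Rat TrxR1 (90 nM in the dispensed reagent) was pre-reduced with 400 uM NADPH for 5 min at room temperature, then incubated with compound for 15 min. After 400 uM selenite was added, NADPH fluorescence (Ex 340/Em 450 nm) was followed for 8 min.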
# ALOX12 inh: blocks human arachidonate 12S-lipoxygenase; hit rate 1.1% among 580,000; P18054; Potency, µM (doses to about 108 µM), without a hit: at the top dose activity change, negative = inhibition, most hits filed as inhibitors; AID 1671190; purified 12hLO, xylenol orange hydroperoxide absorbance; further: potency means the concentration at half of the fitted maximal effect; on the % scale 0 is the no-effect control and ±100 the full control effect
#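 Purified human 12hLO at 150 nM in 25 mM Hepes, 0.01% Triton X-100, pH 7.0, preincubated 15 min at room temperature with compound. Reaction started with 40 uM arachidonic acid, 30 min at room temperature. Hydroperoxide measured by Fe-xylenol orange, 573/405 nm absorbance ratio.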
# GRP78 ERSR act: inducers of ER stress response in human glioma cells; U87-MG GRP78 promoter luciferase reporter, 16 h; Potency, µM, inactives show at the top dose activation, usual class: activators; hit rate 0.02% among 420,000; further: potency means the concentration at half of the fitted maximal effect; series mostly up to about 76 µM; % of control where 0% means no effect; nearly all actives have a fitted effect of over 35% in size
#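 ERSR induction read as luciferase luminescence (Bright-Glo, 10 min at room temperature) in stably transfected human U87-MG glioma cells exposed to compounds for 16 h, using GRP78 as sensor.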
# IDH1 R132H inh: inhibitors of human mutant IDH1 R132H; O75874; IDH1-R132H enzyme, NADPH consumption, diaphorase/resazurin fluorescence; Potency, µM (highest dose often 76.6 µM), inactives show at the highest dose activity change, negative = inhibition, hits mostly inhibitors; hit rate 0.093% among 390,000; AID 602179; further: potency means the concentration at half of the fitted maximal effect; on the % scale 0 is the no-effect control and ±100 the full control effect; nearly all actives have a fitted effect of over 65% in size
# Target sequence (O75874 whole entry R132H, stated change not applied): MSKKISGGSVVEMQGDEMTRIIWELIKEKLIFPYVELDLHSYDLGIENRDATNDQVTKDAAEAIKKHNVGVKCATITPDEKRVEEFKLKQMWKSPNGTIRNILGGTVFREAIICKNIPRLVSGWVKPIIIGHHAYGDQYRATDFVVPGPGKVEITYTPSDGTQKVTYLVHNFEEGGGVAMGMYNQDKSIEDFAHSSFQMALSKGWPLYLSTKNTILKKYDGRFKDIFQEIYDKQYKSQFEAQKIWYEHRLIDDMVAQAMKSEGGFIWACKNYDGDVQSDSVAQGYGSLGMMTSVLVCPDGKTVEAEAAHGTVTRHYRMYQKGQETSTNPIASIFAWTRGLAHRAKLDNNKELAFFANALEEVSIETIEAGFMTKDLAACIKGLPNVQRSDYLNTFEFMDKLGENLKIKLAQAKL
#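 IDH1-R132H (0.5 ug/mL dispensed) in pH 7.5 Tris buffer was preincubated 30 min with compound, then given a substrate mix of 0.016 mM NADPH and 2 mM alpha-KG for 80 min at room temperature; remaining NADPH was read by diaphorase/resazurin fluorescence.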
# Resorufin autofl: autofluorescence interference, mutant IDH1 hit counter-screen. Resorufin detection reagent fluorescence interference, cell-free. 750 tested, under 10 active. inhibition of signal, % at 51.2 µM. shares compounds with IDH1 R132H inh;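 further: 0% = wells with normal resorufin and full inhibition = wells lacking resorufin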
# WT IDH1 inh: inhibits human wild-type IDH1, mutant selectivity check; hit rate 9% among 750; Potency, µM (top dose mostly 115 µM), for inactives: at the highest dose activity change, negative = inhibition, most hits filed as inhibitors; shares compounds with IDH1 R132H inh; WT IDH1 enzyme, NADPH diaphorase/resazurin fluorescence;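 further: potency means the concentration at half of the fitted maximal effect; 0% = full WT IDH1 enzyme control and full inhibition = no enzyme wells; nearly all actives have a fitted effect of over 55% in size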
# Target sequence (O75874 whole entry, looked up): as the sequence (O75874 whole entry R132H, stated change not applied) above, with H132R counted along it
# IDH1 R132H conf: inhibits human mutant IDH1 enzyme in cherrypick confirmation; shares compounds with IDH1 R132H inh; IDH1 R132H enzyme, NADPH diaphorase/resazurin fluorescence; Potency, µM (series often up to 76.6 µM), without a hit: at the highest dose activity change, negative = inhibition, most hits filed as inhibitors; hit rate 83% among 750; AID 624002; further: potency means the concentration at half of the fitted maximal effect; nearly all actives have a fitted effect of over 50% in size
# Numbers without * were called inactive; i = inactive; ? = inconclusive; . = not tested or not shown; [ ] = dose if it differs, or a comment. The call rests on the fitted dose curve; in most records, active means well fitted curve in the direction sought with a large enough effect; inconclusive means small, poorly fitted or top-dose-only effect, or another doubt; inactive means no such curve, though single readings can be large; an effect the other way counts as inactive or inconclusive.
SMILES,Apoferritin bind,TrxR1 substrate,rTrxR1 inhibitor,ALOX12 inh,GRP78 ERSR act,IDH1 R132H inh,Resorufin autofl,WT IDH1 inh,IDH1 R132H conf
Cc1ccc2c(c1)c1ccc3c(c1n2C)C(=O)C=CC3=O,-8.3%,2.5%,39.8µM*,1.12µM*,-1.9%,41.4µM*,1.7,59.5%,22.4µM*
COc1cc2c3c(c1)C1(C(=O)N3C(C)(C)C=C2C)C(C#N)=C(N)Oc2cc(O)ccc21 (centres undefined),-12.1%,-14.7%,-7.7%,0.0%,-2.2%,29.3µM*,-2.9,6.4%,15.8µM*
CCSc1nc(N)c(C#N)c(-c2ccccc2Cl)c1C#N,-23.5%,2.4%,1.5%,?,-4.8%,-2.2%,.,.,.
COc1ccc(C)cc1-n1c(-c2ccc(Cl)cc2)cc2c1CC(C)(C)CC2=O,1.4%,3.7%,26.8%,?,-3.7%,?,-0.7,0.4%,14.1µM*
CCC(=O)N(CCC1(c2ccccc2OC)CCOC(C(C)C)C1)Cc1ccco1 (centres undefined),-10.8%,-9.2%,11.3%[57.1 µM],36.5%,-2.4%,?,2.6,7.3%,39.8µM*
COc1cccc(CC2(CO)CCCN(C/C=C/c3ccccc3OC)C2)c1 (centres undefined),-12.9%,-2.6%,-4.1%,-23.5%,-3.6%,1.0%,.,.,.
O=S(=O)(NNC(=S)Nc1ccc(S(=O)(=O)Nc2ncccn2)cc1)c1ccc(Br)cc1,-15.7%,-5.7%,-1.6%,-41.5%,-3.4%,0.0%,.,.,.
CCCCCCN1C[C@H](O)[C@@H](n2cc(C3CC3)nn2)C[C@@H]1c1ccccc1,.,.,.,-19.4%,-5.3%,1.8%,.,.,.
O=C(NC1CCCCC1)C(c1cccs1)N(C(=O)C(F)(F)F)c1ccccc1 (centres undefined),-16.7%,6.8%,7.0%,2.2%,0.5%,?,-12.4,5.4%,20µM*
CC(=O)Oc1ccc(C(=O)[C@H]2[C@H]3C(=O)N(c4ccc(C)cc4C)C(=O)[C@H]3[C@@H]3C=CC=NN32)cc1,-16.8%,1.3%[57.1 µM],-41.1%,?,2.9%,41.4µM*,4.4,-10.7%,28.2µM*
CC(C)CNc1ccc2c(n1)C(C)(C(=O)NCc1cnccn1)CN(Cc1ccccc1)C2 (centres undefined),.,.,.,18.1%,.,.,.,.,.
c1ccc2oc(-c3ccn[nH]3)cc2c1,-5.9%,5.3%[11.4 µM],16.3%[11.4 µM],0.0%,4.5%,-0.8%,.,.,.
COc1ccc(C(=O)NC2CCN(c3cnn(C)c(=O)c3)CC2)cc1F,.,.,.,9.6%,.,.,.,.,.
C[C@@H]1C[C@H]2[C@@H]3CCC4=CC(=O)C=C[C@]4(C)[C@@]3(Cl)[C@@H](O)C[C@]2(C)[C@@]1(OC(=O)c1ccco1)C(=O)CCl,.,-4.3%,1.6%,?,-2.8%,35.5µM*,0.2,12.1%,8.91µM*
Cc1ccc(C)c(N2CCN(C(=O)C3CCN(S(=O)(=O)c4cn(C)cn4)CC3)CC2)c1,-0.2%,-3.2%[57.1 µM],16.0%[57.1 µM],-29.7%,0.2%,-6.5%,.,.,.
N#Cc1ccc(S(=O)(=O)N2CCN(C(=O)c3ccc(Cn4nnc5ccccc54)cc3)CC2)cc1,.,.,.,2.9%,.,.,.,.,.
O=C(O)c1cc(-c2ccc(-c3c(-c4ccc5c(c4)OCO5)noc3-c3ccsc3)cc2)nc2ccccc12,-14.4%,-7.8%,10.2%[57.1 µM],?,1.9%,44.7µM*,3.5,?,20µM*
CC(C)(C)NC(=O)CSc1ncc(-c2ccc(F)cc2)o1,.,.,.,-25.4%,.,.,.,.,.
C/C(=N/Nc1ccc(S(N)(=O)=O)cc1[N+](=O)[O-])c1ccccc1,.,.,.,-21.5%,.,.,.,.,.
COc1ccc(N(C(=O)c2snc(C(N)=O)c2N)C(C(=O)NC2CCCCC2)c2ccc(C)o2)cc1 (centres undefined),-9.2%,6.7%,-16.9%,-4.9%,-2.8%,?,2.1,2.0%,?
O=C(OCc1ccccc1)c1ccncc1,.,.,.,9.5%,.,.,.,.,.
Cc1ccccc1C(C(=O)NC1CCCC1)N(C(=O)Cc1cccs1)c1ccc2c(c1)OCCO2 (centres undefined),-14.3%,-0.6%,23.1%,7.1%,-2.8%,6.56µM*,3.4,-0.3%,3.98µM*
Cc1ccc2nc3c(nc2c1C)C(O)=C3O,4.9%,1.6%[57.1 µM],8.91µM*,265.5%,-0.5%,?,-5.8,62.8%,44.7µM*
COc1cc2cnc(-c3ccccc3)c(-c3ccc(C(F)(F)F)cc3)c2cc1OC,.,5.2%[57.1 µM],14.7%[57.1 µM],-17.4%,-0.4%,?,-2.8,-0.6%,15.8µM*
COc1cc(C2c3c(-c4ccccc4O)n[nH]c3C(=O)N2CCO)ccc1OCc1ccccc1 (centres undefined),-8.3%,2.6%,16.1%,3.4%,-1.4%,?,0.7,-5.3%,28.2µM*
COc1cc(OC)c(NC(=O)c2ccc3c(SCC(=O)O)c4c(nc3c2)CCCC4)cc1Cl,-20.1%,-5.3%,-8.2%,-19.5%,-2.2%,?,8.0,-17.9%,28.2µM*
Cc1ccc(-c2nc(CC(=O)NCCc3ccccc3F)cs2)o1,.,.,.,-33.9%,.,.,.,.,.
CCOC(=O)COc1ccc2c(=O)c(-c3ccccc3OC)c(C(F)(F)F)oc2c1,.,.,.,7.3%,.,.,.,.,.
COc1ccc(C(C(=O)NC2CCCC2)N(C(=O)c2snc(C(N)=O)c2N)c2cc(C)ccc2OC)cc1OC (centres undefined),-7.1%,4.2%,-2.2%,-3.4%,-6.6%,?,5.0,3.6%,31.6µM*
CCCCc1cc(=O)oc2c(CN3CCCC3)c(O)c(Cl)cc12,560.1%,i,?,?,-4.2%,0.6%,.,.,.
